# Compound activity from PubChem.
# Sampled rows, rich in hits. Any-hit rate of the full collection: about 11%.
# PNC inhibitor = High Content Assay for Compounds that inhibit the Assembly of the Perinucleolar Compartment; activity change (PNC), negative = inhibition, % at 10 µM; PC3M PTB-GFP, PNC prevalence imaging, 16 h; hits give low values; 140,000 compounds, 3.1% hits;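 active = readout at or below -70, meaning at least 70% loss of cells showing the perinucleolar compartment, a nuclear body marking cancer cells; inconclusive = readout between -30 and a set limit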;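 note: plate controls were DMSO wells for no effect and camptothecin positive control wells for full effect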
#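 Read-out is percentage of cells bearing a perinucleolar compartment, from automated 20x imaging of fixed, Hoechst-stained PC3M PTB-GFP cells. Cells were seeded 4 h, then exposed 16 h to compound (23 nl of library stock) in duplicate plates.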
# ALDH1A1 inh = qHTS Assay for Inhibitors of Aldehyde Dehydrogenase 1 (ALDH1A1); Purified ALDH1A1, NADH fluorescence, propionaldehyde substrate; Potency, µM (highest dose often 75.3 µM), inactives show at the highest dose activity, negative = inhibition, hits mostly inhibitors; 220,000 compounds, 7.3% hits; AID 1030, 2008; active = well fitted inhibition curve with a large enough effect, not every such curve was filed as active; inconclusive = small, poorly fitted or top-dose-only effect, or another doubt; inactive = no such curve, though single readings can be large or run the other way;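 note: potency is the fitted concentration of half-maximal effect; plate controls were no enzyme wells and a reference inhibitor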
# Target sequence (P00352 whole entry, looked up): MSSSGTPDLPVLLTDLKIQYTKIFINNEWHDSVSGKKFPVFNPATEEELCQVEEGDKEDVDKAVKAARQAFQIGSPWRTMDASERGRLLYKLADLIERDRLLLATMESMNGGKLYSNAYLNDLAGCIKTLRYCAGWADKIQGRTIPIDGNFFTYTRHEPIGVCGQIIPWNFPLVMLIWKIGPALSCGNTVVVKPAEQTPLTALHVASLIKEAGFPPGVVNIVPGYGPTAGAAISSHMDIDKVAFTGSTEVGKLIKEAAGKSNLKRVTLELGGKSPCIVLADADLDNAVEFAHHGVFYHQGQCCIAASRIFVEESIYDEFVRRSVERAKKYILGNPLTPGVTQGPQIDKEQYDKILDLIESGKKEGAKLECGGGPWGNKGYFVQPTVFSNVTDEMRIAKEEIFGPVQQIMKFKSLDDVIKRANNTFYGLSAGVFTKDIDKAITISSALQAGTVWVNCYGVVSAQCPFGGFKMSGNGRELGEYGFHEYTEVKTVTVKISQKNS
# HTT cytoprotect = qHTS Multiplex Assay to Identify Dual Action Probes in a Cell Model of Huntington: Cytoprotection (ATP); PC12 HTT-Q103 induced, cytoprotection, ATP luminescence, 40 h; Potency, µM (highest dose often 56.4 µM), without a hit: cytoprotection (ATP increase), usual class: activators; 230,000 compounds, 0.14% hits; AID 1471, 2008; note: potency is the fitted concentration of half-maximal effect; % of control where 0% means no effect; nearly all actives have a fitted effect of over 45% in size
#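 Rat PC12, Q103 Htt exon1-GFP fusion, ecdysone promoter; tebufenozide inducer 100 nM final; compound titration; qHTS, 1500 cells/well; ATPlite luminescent read.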
# HPGD block = qHTS Assay for Inhibitors of HPGD (15-Hydroxyprostaglandin Dehydrogenase); AID 894, 2007; purified HPGD, NADH fluorescence kinetic, PGE2 substrate; 150,000 compounds, 4.3% hits; 15-hydroxyprostaglandin dehydrogenase [NAD(+)] (Homo sapiens), P15428; Potency, µM, inactives show at the top dose activity change, negative = inhibition, most hits filed as inhibitors; active = well fitted inhibition curve with a large enough effect, not every such curve was filed as active; inconclusive = small, poorly fitted or top-dose-only effect, or another doubt; inactive = no such curve, though single readings can be large or run the other way; note: potency is the fitted concentration of half-maximal effect; % is set by controls: 0 for no effect and ±100 for the full control effect
# Target sequence (P15428 whole entry, looked up): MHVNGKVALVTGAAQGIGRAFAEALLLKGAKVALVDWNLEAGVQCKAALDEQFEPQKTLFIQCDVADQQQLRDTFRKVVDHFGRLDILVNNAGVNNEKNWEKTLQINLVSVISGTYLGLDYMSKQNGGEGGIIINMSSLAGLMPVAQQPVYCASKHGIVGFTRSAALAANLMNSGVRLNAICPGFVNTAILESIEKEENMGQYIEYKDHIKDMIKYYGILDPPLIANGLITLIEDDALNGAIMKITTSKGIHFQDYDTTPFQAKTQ
#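 NADH formation kinetics: reaction with 30 uM PGE2 and 1 mM NAD+ (final), 20 nM enzyme, Tris-HCl pH 8 with Tween 20, after 15 min compound preincubation at room temperature. Fluorescence change, last versus first of five reads.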
# HttQ103 aggreg = qHTS Multiplex Assay to Identify Dual Action Probes in a Cell Model of Huntington: Aggregate Formation (GFP); PC12 HttQ103-GFP aggregates, Acumen cytometry, 40 h; Potency, µM (highest dose often 46.1 µM), for the others: at the top dose activity change, negative = inhibition, usual class: inhibitors; 220,000 compounds, 1.1% hits; AID 1688, 2009; note: potency is the fitted concentration of half-maximal effect; % is set by controls: 0 for no effect and ±100 for the full control effect; nearly all actives have a fitted effect of over 60% in size
#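 Using laser scanning cytometry, GFP-positive aggregates were counted after lysis of PC12 cells induced with 100 nM tebufenozide to express HTT exon 1 Q103–GFP. Compounds were tested in titration.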
# CBFb RUNX1 block = qHTS Assay for Compounds Blocking the Interaction Between CBF-beta and RUNX1 for the Treatment of Acute Myeloid Leukemia; Runt-related transcription factor 1 (Homo sapiens) + Core-binding factor subunit beta …; AlphaScreen CBFb-His/RUNX1-biotin binding, biochemical; Potency, µM (titrated, usually from 59.8 µM), without a hit: top-dose activity, negative = inhibition, actives largely listed as inhibitors; 230,000 tested, under 10 active; note: % of control where 0% means no effect
#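 His-tagged CBF-beta and biotinylated RUNX1 (30 nM each) were premixed 20 min at room temperature, exposed to compound for 15 min, then given nickel-chelate and streptavidin AlphaScreen beads (50 ng each). After 90 min, AlphaScreen signal was read.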
# Starred values were filed as active, the others as inactive; ? = inconclusive; / = not tested or not shown; ! = not confirmed by another sample; [ ] = dose if it differs, or a comment. Unless noted, calls come from the whole dose curve; as a rule, active = well fitted curve in the direction sought with a large enough effect; inconclusive = small, poorly fitted or top-dose-only effect, or another doubt; inactive = no such curve, though single readings can be large; an effect the other way counts as inactive or inconclusive.
SMILES,PNC inhibitor,ALDH1A1 inh,HTT cytoprotect,HPGD block,HttQ103 aggreg,CBFb RUNX1 block
O=C(Nc1cccc(F)c1)N1CC2(CCN(C(=O)c3ccncc3)CC2)C1,/,-9%,-34%,-22%,/,/
Cc1ccc(NC(=S)NC(NC(=O)c2ccco2)C(Cl)(Cl)Cl)cc1 (configuration not stated),-6,28µM*,-8%[10 µM],-23%,-19%,9%
O=C1C(N2CCOCC2)=C(n2nnc3ccccc32)C(=O)c2ccccc21,12,1.3µM*,-57%[10 µM],?,?,?
CCN(CC)S(=O)(=O)c1ccc2c(c1)nc(SC(C)C(N)=O)n2-c1ccc(OC)cc1 (configuration not stated),?,16µM*,-26%,-26%,-5%,5%
COC(=O)c1ccccc1NC(=O)c1sc(=S)n(C)c1N,?,20µM*,-19%,22µM*,2%,-7%
CC(C)(C)OC(=O)N1CCC(c2cc(=O)n3[nH]c(-c4ccc(Cl)cc4)cc3n2)CC1,-84*,7%,-40%,-14%,-1%,-2%
Cc1cc(NC(=O)/C=C/C(=O)N(CC(=O)NC2CCCC2)c2cccc3ccccc23)no1,/,2µM*,?,/,?,-1%
CCOc1ccc(-c2nc(=S)[nH][nH]2)cc1,5,25µM*,-17%,?,17%,-2%
CCn1nc(C)c(NC(=O)CSc2nnc(-c3ccco3)n2C)c1C,-3,0%,4%,-1%,-2%,9%
COCC(=O)N1CCC2(CC1)CCN(c1ccc(-c3ccccc3)cc1)CC2,/,?,-158%,-18%,/,/
COC(=O)c1c(NC(=O)c2ccco2)sc(C)c1C,-81*,?,-10%,-28%,28%,6%
O=C(O)c1cccc(Cn2c(Cl)c(/C=N/NC(=O)c3ccccc3O)sc2=O)c1,/,4%,10%[10 µM],/,-2%[9.22 µM],-6%
CC(C)c1ccc(C(=O)NCCCN(C)C)cc1,?,2%,3%[10 µM],14µM*,9%,0%
CSc1ncccc1C(=O)Nc1nc2ccc(Oc3ccccc3)cc2s1,-14,256%,-25%[10 µM],174%,?,0%
CCS(=O)(=O)Nc1ccc(C(=O)OC)cc1,0,-1%,1%,14µM*,-18%,-3%
CCOC(=O)C1=C(C)Nc2ncnn2C1c1cccnc1 (configuration not stated),?,8%,-20%,-5%,0%,1%
COC(=O)c1ccc(OCCOc2ccccc2)cc1,11,-1%,-11%,-18%,10%,18%
COCOc1cc(OC)ccc1C(=O)/C=C/c1cccc(C(F)(F)F)c1,/,-4%,-9%,-4%,/,7%
Cc1cc(C)n(-c2nc3ccccc3c3nc(C)nn23)n1,34,4%,10%[10 µM],-7%,-18%,9%
N#Cc1ccc(CN2CCCC3(CCN(C(=O)c4cccc(F)c4)CC3)C2)cc1,/,?,7%,-13%,/,/
COc1ccc(N=CC2=C(O)c3ccccc3C2=O)cc1,?,2%,-103%,-12%,4%,-2%
CCc1nc(SCC(=O)Nc2nc3c(s2)CCCC3)c2ccccc2n1,-8,-2%,25µM*,-9%,/,-7%
CC(CN(C)C)CN1c2ccccc2CCc2ccccc21 (configuration not stated),/,3%,1µM*!,-5%,0%[9.22 µM],3%
Cc1ccc(NC(=O)COC(=O)c2cc(Cl)cc(Cl)c2)c(Br)c1,-21,15%,32%[10 µM],-6%,12%,-5%
CN1CC(c2ccccc2Cl)C2(COc3ccccc3C2=O)C12C(=O)Nc1ccccc12 (configuration not stated),?,1.4µM*,-82%,?,?,1%
SMILES,PNC inhibitor,ALDH1A1 inh,HTT cytoprotect,HPGD block,HttQ103 aggreg,CBFb RUNX1 block
COCCCNC(=O)CCCn1c(=O)[nH]c2ccccc2c1=O,?,-7%,6%,-17%,0%,4%
O=C(/C=C/c1ccccc1)c1ccc(O[C@H]2OC(CO)C(O)C(O)C2O)cc1O (some centres not stated),/,-5%,-25%,-7%,/,?
Oc1ccc(-c2nc3cnccn3c2Nc2ccc3c(c2)OCCO3)cc1,-19,40µM*,12%,11µM*,-12%,1%
CCCCSc1nc(O)c(C2OC(=O)c3c2ccc(OC)c3OC)c(=O)n1C (configuration not stated),-3,-3%,-2%,-5%,?,4%
COc1cccc(CN(C(=O)Cc2c[nH]c3ccccc23)C(C(=O)NC2CCCCC2)c2ccc(C)o2)c1 (configuration not stated),-3,?,2%[10 µM],-19%,13µM*,-14%
O=C1C2CCC(C2)[C@@H]2CCCCN12 (some centres not stated),/,?,-6%[96.6 µM],-12%,/,8%[136 µM]
COc1ccccc1C(c1nnnn1CC1CCCO1)N1CCC(C(N)=O)CC1 (configuration not stated),-100*,3%,10%[10 µM],-18%,-15%,-3%
c1ccc(CNc2cc(-c3ccoc3)ncn2)cc1,/,22µM*,-46%,/,/,/
O=C(O)c1cccc(C[C@H](Br)C(=O)O)c1,/,-1%[13.5 µM],-18%[10 µM],-10%,/,/
O=C1C(=O)N(CCN2CCOCC2)C(c2ccccn2)/C1=C(/O)c1ccc(F)cc1 (configuration not stated),23,25µM*,-9%,-5%,-9%,-9%
CCCCCCCN,/,-3%,-15%,-4%,/,16%[21.7 µM]
COc1cccc(C(=O)NC(=S)Nc2ccc(N(C)C)cc2)c1,15,10µM*,3%[10 µM],-17%,?,/
OC[C@@H]1OC(O)[C@H](O)[C@H](O)[C@H]1O (some centres not stated),/,/,/,/,/,6%
COc1ccc(-n2c(C)cc(/C=C3\SC(=S)N(Cc4ccco4)C3=O)c2C)cc1,-26,0.63µM*,-11%[10 µM],-9%,-27%,-28%
N#CCCCSc1nnnn1-c1cc(C(F)(F)F)cc(C(F)(F)F)c1,/,-2%,25%,0%,/,20%
COc1ccccc1-n1c(C)cc(/C=C2/C(=N)N3C(=NC2=O)SN=C3S(C)(=O)=O)c1C,/,?,-138%,/,-8%,-8%
